High-throughput results as filed in PubChem BioAssay.
Compounds with a hit are over-represented: about 0.74% of the library has one in this group of screens.
cardiac RTF act = increases calcium sensitivity of human cardiac regulated thin filaments; IANBD-labeled TnC RTF fluorescence at EC20 calcium; 0% EC20 calcium, 100% full calcium; P19429+P45379; activation, % at 7.2 µM; actives 0.24% (n = 340,000);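 active = activation above the mean over all tested compounds plus 3 SD, cut at about 30% in these data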;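 also: rise in fluorescence read as greater calcium sensitivity of cardiac thin filaments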
RTF Ca sens inh = cardiac RTF calcium desensitization | IANBD-labeled cardiac RTF, Ca2+ fluorescence | inhibition, % at 7.15 µM | actives 0.12% (n = 340,000) | AID 493244;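 active = inhibition above the mean inhibition of all tested compounds plus 3 SD, cut at about 17% in these data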;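 also: assay run at fixed EC70 calcium of 1.6 mM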
Keap1-Nrf2 PPI = Keap1-Nrf2 (human) interaction inhibition; Q14145; Keap1 Kelch-Nrf2 peptide fluorescence polarization, 1536-well; inhibition, % at 9.4 µM; actives 0.15% (n = 340,000); in the data active = inhibition above about 12%;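 also: human Keap1 Kelch domain with fluorescein labeled Nrf2 9mer peptide probe; 0% = neutral control wells and 100% = peptide positive control; higher means more block of Keap1 binding to Nrf2 peptide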
eLon inh = E. coli protease La inhibition. inhibition, % at 7.94 µM. P0A9M0. actives 0.42% (n = 360,000). purified E. coli Lon protease, fluorescence polarization. AID 602123; in the data active = inhibition above about 13%, passing the limit was not always enough;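 also: 0% = enzyme with probe and DMSO and 100% = no enzyme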
Target sequence (P0A9M0 whole entry, looked up): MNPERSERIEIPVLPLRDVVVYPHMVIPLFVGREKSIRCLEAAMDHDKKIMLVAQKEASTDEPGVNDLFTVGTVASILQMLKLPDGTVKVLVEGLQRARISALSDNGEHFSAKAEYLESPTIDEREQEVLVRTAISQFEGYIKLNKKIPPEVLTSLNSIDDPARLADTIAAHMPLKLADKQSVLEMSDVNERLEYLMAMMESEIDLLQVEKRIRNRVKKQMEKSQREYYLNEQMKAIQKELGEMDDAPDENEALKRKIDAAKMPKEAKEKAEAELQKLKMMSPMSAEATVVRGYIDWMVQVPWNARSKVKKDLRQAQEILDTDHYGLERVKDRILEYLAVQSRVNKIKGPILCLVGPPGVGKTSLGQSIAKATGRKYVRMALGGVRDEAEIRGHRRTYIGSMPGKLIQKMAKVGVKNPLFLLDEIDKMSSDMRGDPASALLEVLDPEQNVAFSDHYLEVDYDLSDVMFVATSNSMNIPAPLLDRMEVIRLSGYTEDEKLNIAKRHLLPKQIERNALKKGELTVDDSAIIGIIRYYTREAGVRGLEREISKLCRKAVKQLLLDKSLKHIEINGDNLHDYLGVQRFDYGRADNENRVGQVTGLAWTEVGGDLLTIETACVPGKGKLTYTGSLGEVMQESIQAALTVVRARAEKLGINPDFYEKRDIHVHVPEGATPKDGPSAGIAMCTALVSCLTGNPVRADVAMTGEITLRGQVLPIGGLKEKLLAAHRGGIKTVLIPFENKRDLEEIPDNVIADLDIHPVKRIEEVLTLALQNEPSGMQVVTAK
LANA DNA inh = inhibitors of KSHV LANA C-terminal domain DNA binding | MBP-C-LANA/FAM-LBS DNA binding, fluorescence polarization | inhibition, % at 9 µM | actives 0.078% (n = 340,000) | AID 504423;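 active = highest replicate inhibition at or above 60% at 9 µM, even if other replicates fall short; inactive = all replicates below 60% inhibition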;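 also: 0% = neutral control wells and 100% = 4 µM acridine orange control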
Keap1 TSA = binds and thermally shifts human Keap1 Kelch domain; actives 8% (n = 400); shares compounds with Keap1-Nrf2 PPI; AID 651823; max delta Tm, degrees C; Keap1 Kelch thermal shift, delta Tm; stronger effect = higher value; in the data active = max delta Tm above about 0.48 degrees C
Dye-only ctr = counter-screen for Keap1 thermal shift hits: dye-only artifacts. shares compounds with Keap1-Nrf2 PPI. Sypro Orange dye-only thermal melt, no protein, delta Tm; top dose 26 µM. delta Tm, degrees C (no concentration beside the values). 140 tested, under 10 active. AID 651858;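 active = at highest dose tested, delta Tm positive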
Active calls of the source: *; · = not tested or not shown.

SMILES | cardiac RTF act | RTF Ca sens inh | Keap1-Nrf2 PPI | eLon inh | LANA DNA inh | Keap1 TSA | others
CCc1nc2c(OCC(N)=O)cccn2c1N(C)C(=O)c1cccs1 | · | · | · | 2 | · | ·
O=C(NCc1ccc(F)cc1)c1cc(C2CCCCN2S(=O)(=O)c2cccs2)on1 (configuration not stated) | · | · | · | 1 | · | ·
COc1ccc(C(=O)OCC(=O)NC2CC2)cc1 | · | · | · | -5 | · | ·
O=C(Nn1cnnc1)c1ccc(Cl)c(Cl)c1 | 6 | -10 | 22* | -6 | 12 | -0.05
O=C1C(Cl)=C(NS(=O)(=O)c2ccc([N+](=O)[O-])cc2)C(=O)c2ccccc21 | -2 | 10 | 20* | 6 | -2 | 0.76*
O=[N+]([O-])c1cc(C(F)(F)F)ccc1NC1CCN(Cc2ccccc2)CC1 | · | · | 43* | 4 | 29 | -0.06 | Dye-only ctr=-22
Cc1cnc(NC(=O)Cc2ccc(S(=O)(=O)N3CCOCC3)s2)s1 | 5 | -5 | 13* | 20 | 8 | -0.11
CCCCN(C(=O)CC1CCCCC1)c1c(N)n(CC(C)C)c(=O)[nH]c1=O | 2 | -10 | 50* | -10 | · | -0.14
Cc1nnsc1C(=O)N1CCN(c2ccc(F)cc2)CC1 | 2 | 5 | 14* | -2 | 11 | -0.15
COc1cccc(CNC(=O)[C@@H]2CCCN2C(=O)[C@H]2CCCCN2C(=O)OC(C)(C)C)c1 | · | · | · | -8 | · | ·
COc1ccc(C(=O)NCc2ccc3c(c2)cc(C)n3C)cc1OC | 1 | -4 | -2 | 15 | 1 | ·
CNc1nnc(SCC(=O)c2cc(C)n(C3CC3)c2C)s1 | -1 | -5 | 46* | -1 | 26 | -0.08
CCCCCC(=O)N1CCCC1 | 2 | -2 | 16* | -2 | -2 | -0.08 | Dye-only ctr=-23
CC(C)NC(=O)CN1CCN(C(c2cc3ccccc3o2)c2nnnn2C(C)(C)C)CC1 (configuration not stated) | · | · | · | 0 | · | ·
N#C/C(=C\c1ccc[nH]1)C(=O)N1CCCCC1 | · | · | 58* | 2 | · | -0.17
O=C(c1coc(=O)c(Br)c1)N1CCC(C(O)(c2ccccc2)c2ccccc2)CC1 | 4 | -3 | 0 | -3 | 0 | ·
Cc1oc2c(cc(NS(=O)(=O)c3ccc(C(C)C)cc3)c3ccccc32)c1C(=O)O | 22 | -18 | 20* | -2 | 35 | 0.52*
O=C(Nc1ccccc1F)C(=Cc1sc(N2CCOCC2)nc1-c1ccccc1)C(=O)Nc1ccccc1F | 30* | -9 | -7 | -20 | 54 | ·
FC(F)(F)c1cc(Cl)c2nc(-c3ccco3)c(Cc3ccccc3C(F)(F)F)n2c1 | · | · | · | -6 | · | ·
Cc1ccc(O)c(C(=O)c2cnc3c(c2)c(C)nn3-c2ccccc2)c1 | -8 | -7 | 23* | -4 | 1 | -0.1 | Dye-only ctr=-28
CCCCCCOC(=O)C(C#N)c1nc2ccccc2nc1N1CCOCC1 (configuration not stated) | 2 | -2 | 20* | -12 | 17 | -0.12
C=CCN1C(=O)/C(=C2/Sc3ccc(OC)cc3N2C)SC1=Nc1ccccc1 | 0 | -8 | 0 | -4 | 1 | ·
COC(=O)c1ccc(/C=C(\C#N)c2nc3ccccc3s2)cc1 | -1 | -9 | 1 | -29 | 0 | ·
CC(C)[C@H](NC(=O)[C@@H]1Cc2c([nH]c3ccccc23)C2c3ccccc3C(=O)N21)C(=O)N1CCC[C@H]1C(=O)O (some centres not stated) | · | · | · | -9 | · | ·
CC(C)(C)NC(=O)CN(C(=O)CCC(=O)Nc1nccs1)c1ccccc1F | · | · | · | -10 | · | ·
SMILES | cardiac RTF act | RTF Ca sens inh | Keap1-Nrf2 PPI | eLon inh | LANA DNA inh | Keap1 TSA | others
C[C@@H]1CN([C@H](C)CO)C(=O)c2c(c3ccccc3n2C)-c2ccccc2CO[C@H]1CN(C)Cc1ccc(Oc2ccccc2)cc1 | · | · | · | -6 | · | ·
Cc1ccc(-c2nnn(CCC(=O)N3CCCCC3C)n2)cc1 (configuration not stated) | -4 | 4 | -4 | -14 | -2 | ·
Cn1c(SCC(=O)c2cc(Cl)c(Cl)s2)nnc1-c1ccco1 | · | · | 32* | -1 | 19 | -0.2
CCOc1ccccc1C(=O)NC(C(=O)OCn1nnc2ccccc2c1=O)C(C)C (configuration not stated) | · | · | · | -8 | · | ·
CCOc1ccccc1C=C1SC(=S)NC1=O | 8 | -3 | 37* | 34 | 5 | 0.06
NC(=O)COc1ccc(NC(=O)CC23CC4CC(CC(C4)C2)C3)cc1 | 0 | -3 | 22* | -4 | 1 | -0.09
O=C(NCc1cccc(F)c1)c1cccc2c1C(=O)c1ccc(N3CCCC3)cc1S2(=O)=O | 76* | -85 | 15* | -111 | 31 | -0.02
COc1cc(NC(=O)CSc2nc3cc(C)ccc3cc2C)c(C(=O)O)cc1OC | 1 | 0 | 16* | -5 | 10 | -0.12 | Dye-only ctr=-21
O=C(COC(=O)/C=C/c1cccc(Cl)c1)NC1CC1 | 2 | -11 | 24* | 0 | 11 | -0.09 | Dye-only ctr=-23
CCN(CC)C(=O)CN(c1ccc2c(c1)OCO2)S(C)(=O)=O | -3 | -4 | 0 | -6 | 1 | ·
Cc1ccc(C(=O)CSc2nnc(-c3ccco3)n2C)cc1 | -8 | -1 | -1 | -2 | -1 | ·
COc1cc2[nH]c(=O)n(C3CCCCC3)c(=O)c2cc1OC | 4 | 1 | -1 | 7 | 0 | ·
CC1CCN(C(=O)Cn2cc(C(F)(F)F)ccc2=O)c2ccccc2S1 (configuration not stated) | 8 | -11 | 49* | -3 | 21 | -0.1
Cc1cc(C)c2nc3sc(C(=O)N4CCOCC4)c(N)c3cc2c1 | -1 | -6 | 14* | -7 | -1 | -0.17
CN(Cc1ccccc1)C(=O)c1ccc(Cc2cn(C)c3ccccc23)nc1 | · | · | · | -1 | · | ·
CCSc1ncc(Cl)c(C(=O)Nc2ccccc2OC)n1 | -6 | -4 | 23* | -8 | 5 | -0.2
COC(=O)c1cn(CC(=O)Nc2ccc(OC)cc2)c2ccccc12 | -2 | 1 | -4 | 7 | -2 | ·
COc1ccc(OC)c(C=C2CCc3ccccc3C2=O)c1 | · | · | · | 0 | · | ·
CCC(C(=O)NC1C(=O)N2C(C(=O)O)=C(CSc3nnc(C)s3)CSC12)c1ccccc1 (configuration not stated) | 8 | -12 | 30* | -1 | 17 | -0.12 | Dye-only ctr=-26
COc1c(Cl)cc(C(=O)NN)cc1Cl | 8 | -13 | -5 | 5 | 0 | ·
COc1ccc(N(Cc2ccccc2)S(=O)(=O)c2cccc(C(=O)Nc3ncccc3C)c2)cc1 | -7 | -9 | 22* | -4 | 9 | -0.12
COc1cccc(/C=N/Nc2nc3ccccc3[nH]2)c1O | -5 | -1 | -6 | -4 | 0 | ·
CN1C(=O)c2cccc3c(S(N)(=O)=O)ccc1c23 | 5 | -2 | 29* | -7 | 19 | -0.09
